Inconclusive results are not listed. Values without a mark were called inactive. Active and inactive are the calls of the source. Calls follow the shape of the dose curve; as a rule, active = well fitted curve in the direction sought with a large enough effect; inconclusive = small, poorly fitted or top-dose-only effect, or another doubt; inactive = no such curve, though single readings can be large; an effect the other way counts as inactive or inconclusive.

From PubChem BioAssay (NCATS) come the findings set out here.

Assay [1] in a line: Drug repurposing screens with cells derived from glioblastoma tumor samples (AID 1345199). Also: nearly all actives have a fitted effect of over 40% in size. Also: potency is read from the fitted curve at half-maximal effect. To be noted: GBM patient neurospheres viability, ATP luminescence, 48 h. In short, it runs like this:
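Four patient lines of CD133+ GBM neurospheres were screened at several concentrations; hits were retested in those lines plus three slower-growing GBM lines, using 48-hour treatment and ATP-based viability.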

Assay [2] in a line: qHTS assay to identify inhibitors of the type 1 interferon - major histocompatibility complex class I in skeletal muscle: Counter screen cell viability and HiBit confirmation (AID 1347412). Also: nearly all actives have a fitted effect of over 60% in size. To be noted: iHSKM muscle cells + IFN-b, HiBiT or CellTiter-Glo, 24 h; Viability; at 45.9 µM (top of the series). In short, it runs like this:
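CRISPR HLA-B*08:01-HiBit immortalized human myoblasts (C25cl48) stimulated with 4 ng/ml IFN-beta and compounds (12-point 1:3, top 46 uM final) for 24 h at 37 C. Duplicate plates read by HiBit lytic luminescence or CellTiter Glo ATP.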
Background: qHTS replaces the single test concentration by a dilution series.

Setting [3] is: at 21.2 µM (top of the series), tumour line D.
The mark [4] stands for this setting: at 21.3 µM (top of the series), tumour line A.
% is scaled to controls: 0 for no effect and ±100 for the full control effect.

Take `NS(=O)(=O)c1cc(Cl)c(Cl)c(S(N)(=O)=O)c1`: the values for the activity, negative = cell killing in assay [1] (setting [3]) and in assay [1] (setting [4]) were 5.15% and -15%, respectively. `NCC1CCC(C(=O)O)CC1` (centres undefined): the activity, negative = cell killing is -6.32% in assay [1] (setting [3]) and -17.9% in assay [1] (setting [4]). Consider `N#CC(c1ccc(Cl)cc1)c1c(Cl)cc(-n2ncc(=O)[nH]c2=O)cc1Cl` (centres undefined), for which the Potency in assay [1] (tumour line C) was 16.4 µM (active). In the case of `Clc1ccc(COC(Cn2ccnc2)c2ccc(Cl)cc2Cl)c(Cl)c1` (centres undefined), the Potency in assay [1] (tumour line D) is 14.1 µM (active).

`Fc1ccc(C(c2ccc(F)cc2)N2CCN(CC=Cc3ccccc3)CC2)cc1`: in assay [1] (tumour line D), the Potency is 11.2 µM (active). Regarding `O=C(Nc1cccc(Cl)c1)Nc1ncc(CCNc2ncnc3ccsc23)s1`, the activity change, negative = inhibition in assay [2] is 8.48%. On the same count and under the same terms, next, `CC(C)CNc1ccnc(NCc2csc(-c3ccccc3)n2)n1`: -28.7%.
